# According to PubChem BioAssay (NCATS):
# Values without a mark were called inactive. Results filed as inconclusive are left out. Activity calls are given as the source filed them. Unless noted, calls follow the shape of the dose curve; as a rule, active = well fitted curve in either direction with a large enough effect (not every such curve was filed as active); inconclusive = small, poorly fitted or top-dose-only effect, or another doubt; inactive = flat fitted curve, though single readings scatter.
# What was measured:
# [1] = NFAT Signaling Pathway (AID 444); conditions: Jurkat NFAT-bla M1, carbachol, beta-lactamase ratio, 5 h; at 17.2 µM (top of the series) unless noted;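 also: carbachol stimulus at about its EC50 of 1 µM final; % is scaled to controls: 0 for no effect and ±100 for the full control effect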
# Outline: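 Jurkat cells with NFAT-driven β-lactamase reporter and co-expressed M1 receptor, stimulated with carbachol (final 1 uM, ~EC50), compound titration, 5 h at 37 °C. CCF4 loaded 1 h at RT; 460/530 nm ratio gave %activity and AC50.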
# [2] = target: Glucocorticoid receptor (Homo sapiens) (UniProt P04150); assay: GR-GFP Redistribution (AID 450;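 active = compounds whose dose series gives a full or clear partial fitted curve of increased nuclear translocation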; also: potency is read from the fitted curve at half-maximal effect)
# [3] = Stat Signaling Pathway (AID 446); conditions: ME-180 SIE beta-lactamase reporter, IL-6 stimulated, 5 h; at 17.2 µM (top of the series) unless noted;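 also: ME-180 cervical cancer cells given 40 pM IL-6 alongside compound; SIE-controlled beta-lactamase reporter measured as 460/530 nm FRET emission ratio; % is scaled to controls: 0 for no effect and ±100 for the full control effect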
# Outline: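 Reporter line: ME-180 cervical carcinoma, SIE-beta-lactamase. Treatment: compound with 40 pM IL-6, 5 hrs, 37 C, in low-serum OPTI-MEM with 10 mM HEPES pH 7.3. Detection: 460/530 nm fluorescence.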
# [4] = target: Mitogen-activated protein kinase 10 (Mus musculus) (UniProt Q61831); assay: JNK3 AlphaScreen Assay (AID 530);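 also: kinase came from lysate of stimulated human HepG2 cells; signal reports phosphorylation of biotinylated GST-cJun 1-79 at Ser73 with 10 µM ATP; % is scaled to controls: 0 for no effect and ±100 for the full control effect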
# Outline: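 Pre-activated (IL-1β/TNFα) JNK3 in HepG2 lysates phosphorylates biotin-GST-cJun(1-79), 10 uM ATP; anti-phospho-cJun(Ser73) AlphaScreen read at room temperature, pH 7.6 Tris buffer. Compounds pre-incubated 15 min as titrations.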
# [5] = target: 3',5'-cyclic-AMP phosphodiesterase 4B (Homo sapiens) (UniProt Q07343); assay: qHTS Assay for Inhibitors of PDE-IV (AID 607; active = well fitted activation curve with a large enough effect in the main read-out, with a control signal flat, not every such curve was filed as active; also: % of control where 0% means no effect)
# Outline: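 Cell-based read-out of cAMP via a modified cyclic nucleotide-gated channel and membrane potential dye (535/590 nm) in HEK293 cells expressing PDE4 endogenously. Compounds tested up to 22.9 uM final; 100 uM RO 20-1724 reference.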
# [6] = target: ATP-dependent 6-phosphofructokinase (Trypanosoma brucei brucei) (UniProt O15648); assay: qHTS Assay to Find Inhibitors of T. brucei phosphofructokinase: hit validation (AID 492961; active = well fitted curve in the direction sought with a large enough effect; an effect the other way counts as inactive or inconclusive;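 also: luminescence reports ADP formed as PFK phosphorylates fructose-6-phosphate with ATP; % is scaled to controls: 0 for no effect and ±100 for the full control effect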)
# Outline: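 Inhibition of parasite PFK is measured as reduced ADP formation, quantified via luciferase after ATP depletion. Assay used 0.1 mM ATP, 0.5 mM F6P, 1.25 nM enzyme, 45 min incubation.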
# [7] = target: Luciferin 4-monooxygenase (Photinus pyralis) (UniProt P08659); assay: Biochemical firefly luciferase enzyme assay for NPC (AID 624030; active = well fitted curve in the direction sought with a large enough effect; an effect the other way counts as inactive or inconclusive;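 also: purified P. pyralis luciferase at 10 nM with luciferin and ATP substrate; 0% = DMSO and -100% = full luciferase inhibition by PTC124 control; nearly all actives have a fitted effect of over 70% in size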)
# Outline: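 Purified P. pyralis luciferase at 10 nM in 50 mM Tris Acetate (final), luminescence read within 5 minutes of enzyme addition to compounds. Activity normalised to PTC124 versus DMSO; concentration-response curves classed by r2, magnitude and activity.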
# [8] = S16 Schwann cell viability assay (CellTiter-Glo assay) (AID 624031; active = well fitted curve in the direction sought with a large enough effect; an effect the other way counts as inactive or inconclusive;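 also: cellular ATP luminescence as a viability measure; plate controls were DMSO-treated cells for no effect and cell-free wells for full effect; nearly all actives have a fitted effect of over 70% in size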)
# Outline: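 This viability control uses native rat S16 Schwann cells grown in DMEM plus 10% FBS. After a 24 h compound treatment at 37 °C, CellTiter-Glo luminescence reports ATP content, scaled against DMSO-treated and cell-free wells.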
# [9] = S16 Schwann cell PMP22 intronic element firefly luciferase assay (AID 624032; active = well fitted curve in the direction sought with a large enough effect; an effect the other way counts as inactive or inconclusive;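 also: plate controls were DMSO for no effect and PTC124 positive control mean for full effect; nearly all actives have a fitted effect of over 30% in size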)
# Outline: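 Rat S16 Schwann cells stably carrying firefly luciferase driven by a PMP22 intronic element, in 10% FBS, treated 24 h at 37 C. ONE-Glo luminescence normalized to PTC124 control and DMSO (0%); curves classed by r2, magnitude and activity.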
# [10] = S16 Schwann cell PMP22 intronic element beta-lactamase assay (AID 624044; calls by dose curve; also: potency is read from the fitted curve at half-maximal effect; nearly all actives have a fitted effect of over 15% in size); conditions: S16 rat Schwann cells, PMP22 element beta-lactamase FRET, 24 h; ratio activity, negative = inhibition: at 38.3 µM (top of the series)
# Outline: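 Rat S16 Schwann cells with beta-Lac driven by a PMP22 intronic element, compound-treated 24 h at 37 °C. LiveBLAzer FRET B/G read: 460 nm normalized to potassium clavulanate vs DMSO; 535 nm FRET as viability; concentration-effect curves classified.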
# 7G8 = assay: qHTS profiling for inhibitors of Plasmodium falciparum proliferation (AID 504749; active = well fitted curve in the direction sought with a large enough effect; an effect the other way counts as inactive or inconclusive; also: nearly all actives have a fitted effect of over 60% in size; also: potency is read from the fitted curve at half-maximal effect;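 as to activity, negative = inhibition: 0% = DMSO vehicle and full inhibition = artemisinin control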); conditions: P. falciparum in erythrocytes, SYBR Green DNA, 72 h; series mostly up to 28.7 µM
# Outline: (§1)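 P. falciparum-infected erythrocytes (0.3% parasitemia, 2.5% hematocrit) incubated with compound 72 h at 37 C, 5% CO2. Parasite DNA detected by SYBR Green after lysis, overnight at room temperature; normalised to 0.29 uM artemisinin and DMSO.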
# CP192 = assay: as above; conditions: P. falciparum in erythrocytes, SYBR Green DNA, 72 h; series mostly up to 28.7 µM
# Outline: as §1
# CP201 = assay: as above; conditions: P. falciparum in erythrocytes, SYBR Green DNA, 72 h; series mostly up to 28.7 µM
# Outline: as §1
# CP203 = assay: as above; conditions: P. falciparum in erythrocytes, SYBR Green DNA, 72 h; series mostly up to 28.7 µM
# Outline: as §1
# CP262 = assay: as above; conditions: P. falciparum in erythrocytes, SYBR Green DNA, 72 h; series mostly up to 28.7 µM
# Outline: as §1
# CP266 = assay: as above; conditions: P. falciparum in erythrocytes, SYBR Green DNA, 72 h; series mostly up to 28.7 µM
# Outline: as §1
# CP315 = assay: as above; conditions: P. falciparum in erythrocytes, SYBR Green DNA, 72 h; series mostly up to 28.7 µM
# Outline: as §1
# DIV14 = assay: as above; conditions: P. falciparum in erythrocytes, SYBR Green DNA, 72 h; series mostly up to 28.7 µM
# Outline: as §1
# FAB9 = assay: as above; conditions: P. falciparum in erythrocytes, SYBR Green DNA, 72 h; series mostly up to 28.7 µM
# Outline: as §1
# HB3 = assay: as above; conditions: P. falciparum in erythrocytes, SYBR Green DNA, 72 h; series mostly up to 28.7 µM
# Outline: as §1
# PC15 = assay: as above; conditions: P. falciparum in erythrocytes, SYBR Green DNA, 72 h; series mostly up to 28.7 µM
# Outline: as §1
# PC26 = assay: as above; conditions: P. falciparum in erythrocytes, SYBR Green DNA, 72 h; series mostly up to 28.7 µM
# Outline: as §1
# PC49 = assay: as above; conditions: P. falciparum in erythrocytes, SYBR Green DNA, 72 h; series mostly up to 28.7 µM
# Outline: as §1
# W2 = assay: as above; conditions: P. falciparum in erythrocytes, SYBR Green DNA, 72 h; series mostly up to 28.7 µM
# Outline: as §1
# Glucocorticoid receptor (Homo sapiens), sequence (P04150 whole entry, looked up): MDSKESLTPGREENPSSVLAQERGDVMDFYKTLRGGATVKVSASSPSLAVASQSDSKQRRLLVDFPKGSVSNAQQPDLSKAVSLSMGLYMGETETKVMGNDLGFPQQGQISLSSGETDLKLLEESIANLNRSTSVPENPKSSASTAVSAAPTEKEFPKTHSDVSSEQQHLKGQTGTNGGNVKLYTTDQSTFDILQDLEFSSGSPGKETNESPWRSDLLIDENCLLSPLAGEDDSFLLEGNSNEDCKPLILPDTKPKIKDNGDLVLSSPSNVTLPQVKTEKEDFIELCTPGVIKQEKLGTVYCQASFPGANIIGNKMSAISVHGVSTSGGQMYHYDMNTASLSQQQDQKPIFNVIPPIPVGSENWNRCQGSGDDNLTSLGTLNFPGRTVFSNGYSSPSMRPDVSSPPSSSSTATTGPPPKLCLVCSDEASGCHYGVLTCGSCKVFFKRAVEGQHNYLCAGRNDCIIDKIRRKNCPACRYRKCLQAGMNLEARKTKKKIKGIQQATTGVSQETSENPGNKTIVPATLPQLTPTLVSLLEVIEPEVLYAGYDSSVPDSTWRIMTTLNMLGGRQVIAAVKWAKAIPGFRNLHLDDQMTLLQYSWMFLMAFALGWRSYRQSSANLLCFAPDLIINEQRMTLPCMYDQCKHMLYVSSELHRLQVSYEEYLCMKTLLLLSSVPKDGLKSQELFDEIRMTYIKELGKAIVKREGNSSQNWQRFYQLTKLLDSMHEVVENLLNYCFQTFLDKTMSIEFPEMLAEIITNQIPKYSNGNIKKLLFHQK
# ATP-dependent 6-phosphofructokinase (Trypanosoma brucei brucei), sequence (O15648 whole entry, looked up): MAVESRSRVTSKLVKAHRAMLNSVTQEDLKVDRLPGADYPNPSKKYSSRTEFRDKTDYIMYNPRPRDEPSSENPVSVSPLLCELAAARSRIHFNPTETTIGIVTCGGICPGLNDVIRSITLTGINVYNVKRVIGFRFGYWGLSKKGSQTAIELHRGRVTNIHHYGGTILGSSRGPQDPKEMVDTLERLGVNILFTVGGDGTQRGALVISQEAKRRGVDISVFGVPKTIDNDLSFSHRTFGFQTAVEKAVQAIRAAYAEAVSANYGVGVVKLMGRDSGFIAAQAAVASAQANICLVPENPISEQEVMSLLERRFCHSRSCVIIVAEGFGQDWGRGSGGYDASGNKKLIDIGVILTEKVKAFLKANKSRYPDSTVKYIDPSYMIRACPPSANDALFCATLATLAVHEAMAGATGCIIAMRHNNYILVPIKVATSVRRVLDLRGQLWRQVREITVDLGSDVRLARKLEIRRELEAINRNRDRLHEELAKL
# 3',5'-cyclic-AMP phosphodiesterase 4B (Homo sapiens), sequence (Q07343 whole entry, looked up): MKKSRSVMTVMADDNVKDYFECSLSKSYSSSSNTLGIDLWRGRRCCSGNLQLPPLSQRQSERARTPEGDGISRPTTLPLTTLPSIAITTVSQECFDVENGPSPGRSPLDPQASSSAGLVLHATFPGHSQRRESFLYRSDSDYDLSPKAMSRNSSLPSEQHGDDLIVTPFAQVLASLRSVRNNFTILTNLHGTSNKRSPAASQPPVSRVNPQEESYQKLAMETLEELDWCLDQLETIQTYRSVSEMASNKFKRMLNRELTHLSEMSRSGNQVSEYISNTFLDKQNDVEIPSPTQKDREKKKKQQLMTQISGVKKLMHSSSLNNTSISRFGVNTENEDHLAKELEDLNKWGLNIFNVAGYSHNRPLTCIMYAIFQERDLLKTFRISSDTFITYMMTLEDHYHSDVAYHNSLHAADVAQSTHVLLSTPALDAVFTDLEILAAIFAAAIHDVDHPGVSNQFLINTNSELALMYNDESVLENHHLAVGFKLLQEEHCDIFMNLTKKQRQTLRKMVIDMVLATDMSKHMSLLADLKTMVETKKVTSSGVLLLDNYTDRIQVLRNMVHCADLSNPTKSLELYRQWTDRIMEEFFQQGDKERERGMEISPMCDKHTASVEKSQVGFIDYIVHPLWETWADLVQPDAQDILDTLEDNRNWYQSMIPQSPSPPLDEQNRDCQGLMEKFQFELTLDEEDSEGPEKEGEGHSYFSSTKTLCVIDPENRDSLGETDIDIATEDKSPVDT
# Luciferin 4-monooxygenase (Photinus pyralis), sequence (P08659 whole entry, looked up): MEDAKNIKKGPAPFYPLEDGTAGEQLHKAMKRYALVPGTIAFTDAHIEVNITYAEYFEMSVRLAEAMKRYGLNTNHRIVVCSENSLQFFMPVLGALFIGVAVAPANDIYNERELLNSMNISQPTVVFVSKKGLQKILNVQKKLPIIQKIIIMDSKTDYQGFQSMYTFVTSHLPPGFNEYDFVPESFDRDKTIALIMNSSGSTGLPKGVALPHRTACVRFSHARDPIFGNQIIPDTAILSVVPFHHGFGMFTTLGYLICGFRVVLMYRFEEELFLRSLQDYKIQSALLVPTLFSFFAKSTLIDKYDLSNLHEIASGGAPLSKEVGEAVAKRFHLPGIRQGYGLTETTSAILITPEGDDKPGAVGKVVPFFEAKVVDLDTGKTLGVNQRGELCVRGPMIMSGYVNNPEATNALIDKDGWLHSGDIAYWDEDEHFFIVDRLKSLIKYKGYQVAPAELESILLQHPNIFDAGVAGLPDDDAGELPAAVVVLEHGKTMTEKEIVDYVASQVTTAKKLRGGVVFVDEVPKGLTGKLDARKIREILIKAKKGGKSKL
structure (smiles),measurement,setting,value
CN(Cc1ccccc1)c1ncnc2ccc(Br)cc12,"activity change, negative = inhibition",[1],-9.63%
same,Potency,[2],> 20.6 µM
COc1ccc(C(=O)C(CN2CCCC2)c2ccccc2)cc1 (stereo not drawn),"activity, negative = inhibition",[3],-8.3%
same,Potency,[2],> 20.6 µM
CC1(C)Cc2c(C#N)c(OCC(=O)c3ccc(Cl)cc3)nc(-c3ccoc3)c2CO1,"activity change, negative = inhibition",[1],-4.81%
same,Potency,[2],> 20.6 µM
COc1cccc(OCCN2CCN(c3ncnc4c3cnn4-c3ccccc3)CC2)c1,"activity change, negative = inhibition",[1],-29.6%
same,Potency,[2],> 20.6 µM
Cc1ccc(N2CC(C(=O)Nc3ccc(N(C)C)cc3)CC2=O)cc1C (stereo not drawn),"activity change, negative = inhibition",[1],21.8%
same,Potency,[2],> 20.6 µM
OCCNc1ncnc2c1c(-c1ccccc1)c(-c1ccccc1)n2Cc1ccco1,"activity change, negative = inhibition",[1],-23.1%
same,Potency,[2],> 20.6 µM
COc1ccc(OC)c(NC(=O)CSC2=C(C#N)C(c3ccco3)C3=C(CCCC3=O)N2)c1 (stereo not drawn),"activity, negative = inhibition",[3],-3.42%
same,Potency,[2],> 20.6 µM
COc1ccccc1C(=O)NC(=Nc1nc2ccccc2o1)NC(=O)c1ccccc1OC,"activity change, negative = inhibition",[1],-110% (active)
same,Potency,[2],> 20.6 µM
NCCN1C(=O)c2ccccc2[C@@]1(O)c1ccc(Cl)cc1,"activity, negative = inhibition",[3],2.46% [at 7.69 µM]
COc1cc(C2C(C#N)=C(N)Oc3cc(N)ccc32)cc(OC)c1OC (stereo not drawn),"activity, negative = inhibition",[3],-20.2%
same,Potency,[2],> 20.6 µM
CSc1nc(N)c(C#N)c(-c2ccccc2Cl)c1C#N,"activity change, negative = inhibition",[1],19.4%
same,Potency,[2],> 20.6 µM
COc1cc([C@H]2c3cc4c(cc3[C@@H](O[C@H]3O[C@H]5CO[C@@H](C)O[C@H]5[C@@H](O)[C@@H]3O)[C@@H]3COC(=O)[C@H]23)OCO4)cc(OC)c1O,"activity change, negative = inhibition",[1],-0.949%
same,"activity, negative = inhibition",[3],-20.6%
same,Potency,[4],inactive
same,Potency,[5],inactive
same,Potency,[6],inactive
same,Potency,[7],inactive
same,Potency,[8],inactive
same,Potency,[9],inactive
same,Potency,[10],4.46 µM (active)
same,Potency,7G8,15.8 µM (active)
same,Potency,CP192,inactive
same,Potency,CP201,inactive
same,Potency,CP203,inactive
same,Potency,CP262,inactive
same,Potency,CP266,inactive
same,Potency,CP315,inactive
same,Potency,DIV14,inactive
same,Potency,FAB9,inactive
same,Potency,HB3,inactive
same,Potency,PC15,inactive
same,Potency,PC26,inactive
same,Potency,PC49,inactive
same,Potency,W2,13.5 µM (active)
COc1ccc(CNc2oc(COc3ccc(Cl)cc3)nc2C#N)cc1,"activity, negative = inhibition",[3],-26.7%
same,Potency,[2],> 20.6 µM
CCSc1nc(N)c(C#N)c(-c2ccccc2Cl)c1C#N,"activity change, negative = inhibition",[1],-7.47%
same,Potency,[2],> 20.6 µM
CC(=Nc1cccc(O)c1)c1sc2ccccc2c1O,"activity change, negative = inhibition",[1],-27.3%
same,Potency,[2],> 20.6 µM
CCCCNc1c(CN)cnc2cc(Cl)ccc12,"activity, negative = inhibition",[3],-10.8% [at 7.69 µM]
N#CC1=C(SCC(=O)c2ccc(Cl)cc2)NC2=C(C(=O)CCC2)C1c1ccco1 (stereo not drawn),"activity change, negative = inhibition",[1],-22.4%
same,Potency,[2],> 20.6 µM
